system: VDR:RXRa (NR concentration 270 nM, RXRa partner concentration 90 nM); assay: PBM binding z-score (relative to random genomic background probes); higher = stronger binding; sequences stand for … in GC…GCGATTGACAGCGTAGAATGAAGG
Experimental: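 Protein-binding microarray (Agilent 4x180K custom design, double-stranded 60-nt probes: 5' GC cap, 34-nt variable region, 24-nt constant primer region; full probe sequence given). Purified or IVT nuclear receptor:RXRα heterodimers (3:1 NR:RXRα, mostly 270:90 nM) or homodimers were incubated for 1 h in PBS with 2% milk and no ligand, then detected with Alexa488 antibodies. Fluorescence from o1-orientation probes (~5 replicates averaged) was converted to z-scores against 500 random hg19 background probes. Variable regions are seed direct-repeat (DR0–DR5) sites, all their single-nucleotide variants and half-site ablations.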

First: GCAGACAGGTGAAACGCTGGTAACTCAGGGTGGC
Second: TAGACTAGGTCATGCGGGCCAGTATAGTGTCGGC
The PBM binding z-score of the first is lower: -0.466 for the first, 2.46 for the second.

Going from CCTAGTTGGTCAAGGTCAGACACGCTATAGGTAC to GCTTACCGGTCAAAGGTTATAGCATGAATAGAAT, the PBM binding z-score falls from 2.83 to 2.81.

Going from GGAACGAGGGCAACTTGATAGCAGAGTTTGATGG to CCAGGCAGGTGAAAGGTAACTCAGTCTGGTACGC, the PBM binding z-score falls from 0.718 to 0.277.

First: CCTACTGGGCCATTCAAAGGTCATTGATCATATG
Second: ACTCGGAGGACACAGGTCAGAGCTACGCCAGTGA
The PBM binding z-score of the first is higher: 3.96 for the first, 0.834 for the second.

Compared with CATACTGGGCCATCAGGTCATTGATATCAACGTT, ACTACAGGGTCACTAGGCCAGAGTAGGTACGAAT is higher in PBM binding z-score: 2.28 for the first, 3.76 for the second.

Compared with CCGACTGGGGAATAAGGTTACCATAAGCCAGCCC, CAGCCTAGGTCAGGGCTAGTATAGGAGGAACGTT is lower in PBM binding z-score: 0.185 for the first, -0.00307 for the second.

First: GCTATTAGTTGAAAGCGCAACCGAATGATTCTCG
Second: GCTGCTAGGTCAACTGATGGTCAGCTATAGCTCG
The PBM binding z-score of the first is lower: -0.272 for the first, 1.82 for the second.

Going from CGAACTAGGTCAGAACAGGCCAGTGAAGGATGAT to GCTAGCAGGCCATTTGGGTCACTCTATGACGGGC, the PBM binding z-score rises from 0.281 to 0.648.

First: TCTGCTAGGTCAGTTGGCCAGCTAACGAGCTGCC
Second: CAAACTAGGTCAAAGGTCAATGTCGAGCCAACCA
The PBM binding z-score of the first is lower: -0.113 for the first, 6.33 for the second.

Going from CGAACTAGGTCAGAACAGGACTGTGAAGGATGAT to CCTACTGGGCCACAAAAGGTCATTGATTCAGTGA, the PBM binding z-score rises from 0.0454 to 3.98.

Going from CCTCGGAGGACATCAGGAGGTCAGAGCTGCCAGA to GCATATAGGTAATACAAGGTGCAAGTCCGATTGT, the PBM binding z-score falls from 1.99 to 0.355.

Compared with ACTATTAGTTGACTTAGGGCAAACGATACGACGC, GCTGCTAGGTCAACTGATGGGCAGCTAAAGCTCG is higher in PBM binding z-score: 0.55 for the first, 1.09 for the second.

Compared with CCTAGTTGGTCAGGACGTCACACACCGGATATGA, TCTCGCAGGACACGAAGGTCAGAGCTTTCCAGAG is higher in PBM binding z-score: 0.236 for the first, 1.57 for the second.

Compared with CCTTACGGGTCACGAGCTTATAGCACGACGAGCG, GAAACGAGGGCAAAGTTGATAGCATCTGTCGACG is lower in PBM binding z-score: 3.95 for the first, 1.69 for the second.

First: CGGACTGGGGCATAAGGTTACCATAAGCCAGCCC
Second: TCATATAGGTAAAAGTGAAAGTCGAACGATATGA
The PBM binding z-score of the first is higher: 0.33 for the first, 0.265 for the second.

Going from CCTGCAAGGTCATGGTCAGCTAATCTACAGTATG to CCTACTGGGCCAAAGGTCATTGCTTCCAATGCTC, the PBM binding z-score falls from 4.76 to 4.47.

Going from CCTACTGGGCCAAATAGGTCATTGATGCCGATAA to TTTTGTAGATCAGCAGGTTAAGAAAGCTGGCCAA, the PBM binding z-score falls from 2.51 to 0.0929.

First: TACCCTAGGTCATGCGGGCCAGTATAGTGTCGGC
Second: CGTCCAAGGTCAATGCTAGGTCAGTTAAAGCATT
The PBM binding z-score of the first is lower: 3.23 for the first, 5.01 for the second.

Compared with ATATGTAGGTTGCATCCGGGTCATTCAGGCTATG, AGTCAAAGTTCAGGCCGAGGTAACGTAAAGCACG is lower in PBM binding z-score: 3.47 for the first, 3.01 for the second.

Going from ATATGTAGGTTACATTCGGGTCATTCAGGCTATG to CTACCAAGGTGAACACGGTCGTTGATTACTATTC, the PBM binding z-score falls from 4.24 to 3.01.

From the supplement of paper PMC6555819
